Compound activity (PubChem BioAssay)
ULK1 primary: blocks human autophagy kinase ULK1; hit rate 1.9% among 30,000; inhibition, % at 5.96 µM; AlphaScreen Atg13 phosphorylation by ULK1, luminescence; AID 1259251; in the data active means inhibition above about 43%;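 further: 0% = median of compound wells and 100% = no enzyme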
ASK1 primary: inhibitors of human ASK1 kinase | Q99683 | AlphaScreen MKK6 phosphorylation by ASK1, luminescence | inhibition, % at 7.44 µM | hit rate 0.99% among 22,000; in the data active means inhibition above about 35%;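 further: 0% = median of compound wells and 100% = no enzyme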
AlphaScreen intf: interferes with AlphaScreen TruHits signal in ASK1 counter-screen; AlphaScreen TruHits beads, signal interference counterscreen; shares compounds with ASK1 primary; AID 1159604; IC50, µM; hit rate 20% among 220;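 active means IC50 of 10 µM or lower in the counterscreen; inactive means IC50 above 10 µM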;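 further: loss of AlphaScreen light from TruHits beads alone with no ASK1 enzyme present; potency of signal reduction so a low IC50 flags an assay artifact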
The depositor's hits bear a star; i = inactive; x = no result shown. Compounds with a hit are over-represented: about 2.5% of the library has one in this group of screens.

SMILES	ULK1 primary	ASK1 primary	AlphaScreen intf
c1ccc(Nc2cc(-c3ccnc(Nc4ccc(N5CCOCC5)cc4)c3)nn2-c2ccccc2)cc1	-14.2	40.8*	>19.2
CCN(CC)C(=O)C1CCCN(c2nc(Nc3ccc(NC(C)=O)cc3)c3ncn(-c4ccccc4)c3n2)C1 (stereo not drawn)	-1.0	-2.3	x
O=C(c1ccc2c(c1)OCCO2)N1CCC(c2nc3ccncc3c(=O)[nH]2)C1 (stereo not drawn)	11.6	4.7	x
c1ccc(-n2cnc3c(NCc4cccnc4)nc(Nc4ccc(N5CCOCC5)cc4)nc32)cc1	-1.4	39.2*	i
c1cn(-c2ccc(Nc3nc4ncnc(Nc5ccc6c(c5)OCO6)c4[nH]3)cc2)cn1	11.0	39.2*	>21.9
COc1cc(NC(=O)c2cnc(NCCN3CCOCC3)s2)cc(OC)c1OC	4.7	8.5	x
